Screening data deposited in PubChem BioAssay by National Center for Advancing Translational Sciences (NCATS).
Hits are enriched below; roughly 19% of the tested compounds scored in any of these assays.
TDP1 cell noCPT: qHTS for Inhibitors of human tyrosyl-DNA phosphodiesterase 1 (TDP1): qHTS in cells in absence of CPT; AID 686978, 2013; Potency, µM (titrated, usually from 46.2 µM), for inactives: at the highest dose activity change, negative = growth inhibition, hits mostly inhibitors; 420,000 tested, 15% active; DT40 Tdp1-/- hTDP1 cells, no CPT, ATP luminescence, 48 h; further: potency means the concentration at half of the fitted maximal effect; nearly all actives have a fitted effect of over 55% in size
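Growth kinetics read by CellTiter-Glo luminescence after ≥48 hr at 37 °C. Cells: DT40 Tdp1-/- stably carrying human TDP1, 400 per well, compound exposure in the absence of CPT (DMSO vehicle).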
HT1080NT lethal: kills 2HG-producing HT-1080-NT fibrosarcoma cells; Potency, µM (highest dose often 46.1 µM), for inactives: top-dose activity, negative = less viability, usual class: cytotoxic; 360,000 tested, 1.6% active; HT-1080-NT fibrosarcoma viability, CellTiter-Glo ATP luminescence, 48 h; AID 686970;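 further: NT is the 2HG producing partner of a matched IDH1 knockdown line; potency means the concentration at half of the fitted maximal effect; 0% = DMSO-treated cells and -100% = media-only wells without cells; nearly all actives have a fitted effect of over 55% in size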
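Viability by CellTiter-Glo luminescence after 48 h compound exposure at 37C of HT-1080-NT cells (750/well, RPMI, 5% FBS). % activity scaled between DMSO wells and medium-only wells, then curve-fitted and categorized by curve class.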
IL1B secr inh: inhibitors of inflammasome signaling (IL-1 beta secretion); activity change, % at 57.5 µM; 360,000 tested, 4.7% active; AID 743279; THP-1 LPS/ATP IL-1B secretion, AlphaLISA, 16 h; active compounds read low; in the data active means activity change below about -50%; inconclusive means mostly about -30% to -49%
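THP-1 cells pretreated 1 hr with compounds (up to 57.5 uM final), then stimulated with LPS (250 ng/mL final) plus ATP (1.25 mM final); secreted IL-1B measured by AlphaLISA after 16 hr, decreased signal indicating inhibition.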
HT1080 IDH1KD tx: toxicity to HT-1080 IDH1 knockdown cells (counter line); AID 686971; Potency, µM (series often up to 46.1 µM), for inactives: at the top dose activity, negative = toxicity, most hits filed as cytotoxic; 360,000 tested, 2% active; HT-1080 IDH1 knockdown viability, ATP luminescence, 48 h;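 further: potency means the concentration at half of the fitted maximal effect; 0% = DMSO wells and -100% = cell-free medium wells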
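IDH1KD HT-1080 cells, 750/well, RPMI + 5% FBS; compound pinned after 2 h settling; 48 h, 37 °C; CellTiter-Glo luminescence; % activity normalised to DMSO and no-cell wells; curves fitted, classed by r2 and efficacy.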
ELG1 repair inh: inhibitors of ELG1-dependent DNA repair in HEK293T cells | HEK293T ELG1-luciferase reporter, luminescence, 16 h; DNA damage induced by 5-fluorouridine | Potency, µM (series often up to 46.1 µM), without a hit: at the highest dose activity change, negative = inhibition, most hits filed as inhibitors | 330,000 tested, 2.3% active | AID 504467; further: potency means the concentration at half of the fitted maximal effect; nearly all actives have a fitted effect of over 55% in size
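Overnight (16 hr) co-exposure of 2,000 cells/well to 5-fluorouridine and compound at 37 °C preceded detection. Luciferase was quantified via ONE-Glo luminescence; loss of signal denotes inhibition.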
TDP1 cell CPT: DT40-hTDP1 cell growth loss with CPT; chicken DT40 Tdp1-/-;hTDP1 cells + 20 nM CPT, ATP luminescence, 48 h; Potency, µM (titrated, usually from 46.2 µM), for inactives: at the highest dose activity change, negative = growth inhibition, hits mostly inhibitors; 420,000 tested, 12% active; AID 686979; further: potency means the concentration at half of the fitted maximal effect; nearly all actives have a fitted effect of over 55% in size
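Chicken DT40 Tdp1-/- cells complemented with human TDP1, 400 cells/well, exposed to compounds plus 20 nM camptothecin for at least 48 h at 37 C; viability read as ATP content by CellTiter-Glo luminescence.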
* hit, by the source's call; ? = inconclusive; / = no result given; [ ] = another dose, or the depositor's remark. Unless noted, the call rests on the fitted dose curve; in most records, active means well fitted curve in the direction sought with a large enough effect; inconclusive means small, poorly fitted or top-dose-only effect, or another doubt; inactive means no such curve, though single readings can be large; an effect the other way counts as inactive or inconclusive. Unless noted, on the % scale 0 is the no-effect control and ±100 the full control effect.

SMILES | TDP1 cell noCPT | HT1080NT lethal | IL1B secr inh | HT1080 IDH1KD tx | ELG1 repair inh | TDP1 cell CPT
Cc1cc(C)c(CN2CCN(C(=O)Cn3cnc(C(=O)Nc4ccc(C)c(C)c4)n3)CC2)c(C)c1 | -82% | ? | -7 | -97% | -29% | ?
Cc1cccc(S(=O)(=O)NC(=O)C2(C)CCN2C(=O)c2cccc(F)c2)c1 (stereo unspecified) | -4% | ? | 20 | 18% | / | -7%
CCc1ccc2[nH]c(=O)c(CN(CCCN3CCOCC3)C(=O)Nc3cccc(Cl)c3)cc2c1 | 15µM* | ? | -62* | ? | -17% | ?
Cc1ccc(NC(=O)N(CCCN2CCOCC2)Cc2cc3cc4c(cc3[nH]c2=O)OCO4)cc1 | ? | -8% | -28 | -6% | 21% | 21µM*
O=C(Cc1ccc(N2CCNC2=O)cc1)N1CCCC(Nc2cccc(F)c2)C1 (stereo unspecified) | 2.1µM* | ? | 47 | 5.8µM* | ? | 2.9µM*
O=[N+]([O-])c1ccc(N2CCN(c3ccc(F)cc3)CC2)cc1 | -12% | 0% | -24 | -3% | -1% | -5%
CC1(C)SC2C(C(=O)O)N=C(Cc3ccccc3)N2C1C(=O)O (stereo unspecified) | 0% | 7% | 19 | 10% | / | 27%
Cc1nn(-c2ccccc2)c(Cl)c1CN(C(=O)CCl)c1ccc(Cl)cc1 | 6.5µM* | 7.3µM* | -113* | 5.2µM* | ? | 7.3µM*
Cc1cc2nc(-c3ccc(F)cc3)c(Cc3ccccc3)n2c(C)c1Br | 21µM* | ? | 32 | ? | / | 21µM*
COc1ccc(NC(=O)COC(=O)C2CCN(S(=O)(=O)c3cccs3)CC2)cc1 | 0% | 2% | 0 | 5% | -5% | -5%
CNc1nc(Nc2ccc(C(C)=O)cc2)nc(OC(C(F)(F)F)C(F)(F)F)n1 | 23µM* | -14% | -58* | -23% | ? | ?
Cc1cccc(N2CCN(C(=O)C3CCCCC3)CC2)c1C | 18µM* | -2% | -65* | -7% | ? | 29µM*
CC1CCCCC1N1CN=C(Nc2nc3ccccc3s2)NC1 (stereo unspecified) | ? | -5% | 29 | -14% | -4% | 21µM*
COc1ccc(-c2nc3sc(CCNC(=O)c4ccc(Br)o4)c(C)n3n2)cc1 | 16µM* | / | / | / | / | 16µM*
CSc1ccc(Cn2c(C)c(C(=O)NCc3ccc(C(C)C)cc3)sc2=O)cc1 | ? | -9% | -18 | -5% | / | -8%
C=CCOc1ccc(C2NC(=O)c3ccccc3O2)cc1OC (stereo unspecified) | -20% | -3% | 10 | -3% | / | -14%
CCCCC(=O)NNC(=O)N1c2ccccc2Sc2ccccc21 | -4% | 0% | 6 | 3% | 14% | 1%
CC1CCN(S(=O)(=O)c2cn(CC(=O)Nc3ccc(F)c(Cl)c3)c(=O)c3ccccc23)CC1 | 23µM* | / | / | / | / | 23µM*
CC(=O)N1CCN(C(=S)Nc2cc(S(=O)(=O)N3CCOCC3)ccc2Cl)CC1 | -4% | 5% | 8 | -2% | 0% | -1%
CCCOc1ccc2ccccc2c1/C=N/n1c(C)nnc1-n1nc(C)cc1C | 3.3µM* | ? | 12 | 4.1µM* | ? | 3.3µM*
COc1cc(=O)n2c(c1C(=O)NC(C)c1ccco1)CCN(Cc1cc3ccccc3o1)CC2 (stereo unspecified) | -6% | / | / | / | / | 0%[9.04 µM]
C=Cc1ccc(Cn2c(=O)n(-c3ccc(C)cc3)c(=O)c3c2c2cc(OC)ccc2n3C)cc1 | 26µM* | / | / | / | / | ?
CCOc1ccc(NC(=O)C2CC(=O)N(c3ccccc3F)C2)cc1 (stereo unspecified) | -9% | 14% | -6 | 0% | -1% | 3%
Cn1nccc1C(=O)NC1CCN(Cc2ccccc2)CC1 | 1% | 13% | 19 | 10% | 24% | 14%
CCOc1ccccc1NC1=C(OC)C(=O)C(Nc2ccccc2OCC)=C(OC)C1=O | ? | 5% | -2 | 29% | / | 0%
SMILES | TDP1 cell noCPT | HT1080NT lethal | IL1B secr inh | HT1080 IDH1KD tx | ELG1 repair inh | TDP1 cell CPT
CCOC(=O)N1CCC(N2CCCC(C(=O)c3cc(C)c(OC)c(C)c3)C2)CC1 (stereo unspecified) | -27% | 3% | -11 | 2% | ? | -20%
Cc1nn(-c2ccccc2)c2nc(C3CC3)cc(C(=O)Nc3ccc(F)cc3)c12 | 21µM* | / | / | / | / | 16µM*
Cc1c(C(=O)NCc2ccc(C#N)cc2)sc(=O)n1Cc1ccccn1 | 2% | 5% | -20 | 2% | / | -5%
O=C1NC(=O)C2(Br)Nc3ccc(Br)cc3C(=O)C2N1 (stereo unspecified) | 0% | -2% | 0 | 0% | / | -12%
CC(C)c1ccc(NC(=O)Nc2nc(C(C)N)cs2)cc1 (stereo unspecified) | 15µM* | ? | ? | 21µM* | / | 15µM*
C[C@@H]1CN([C@@H](C)CO)C(=O)c2cc(NS(C)(=O)=O)ccc2O[C@@H]1CN(C)S(=O)(=O)c1ccccc1 | -3% | 1% | -21 | -4% | 14% | -2%
CCN1C(=O)C(O)(C2COC(C)(C)CC2=O)c2ccccc21 (stereo unspecified) | 8.2µM* | 22% | 5 | 25% | -12% | 13µM*
CCC(=O)NC(=S)Nc1ccc(S(=O)(=O)NC2CCCCC2)cc1 | ? | -19% | 16 | -17% | 5% | ?
CCC(=O)N(C)C[C@H]1Oc2ncc(C#Cc3ccncc3)cc2C(=O)N([C@@H](C)CO)C[C@@H]1C | -5% | 7% | 12 | 3% | / | 27%
COc1cc(C(=O)N(Cc2cc3ccc(C)cc3nc2N(C)C)C2CC2)cc(OC)c1OC | ? | / | / | / | / | 15%[9.04 µM]
O=C(Nc1cccnc1)c1ccc2nc(-c3ccccc3)c(-c3ccccc3)nc2c1 | 15µM* | -1% | -10 | 2% | 23µM* | 23µM*
Cc1nc(-c2cccc(NC(=O)c3ccc(-n4cccn4)cc3)c2)cs1 | 10µM* | 4%[9.24 µM] | -51* | -7% | ? | 15µM*
NC(=O)c1c(NC(=O)CS(=O)(=O)c2ccc(Cl)cc2)sc2c1CCCCC2 | 16µM* | / | / | / | / | 23µM*
Cc1ccccc1NC(=O)OCc1cccnc1Oc1ccc(Cl)cc1 | -27% | -18% | -79* | ? | -14% | -4%
COc1ccc(OC)c(NC(=O)c2cc(C3CC3)nc3c2c(C)nn3-c2ccc(C)cc2)c1 | ? | / | / | / | / | 26µM*
O=C(Nc1ccon1)Nc1cccc(Cl)c1Cl | 13% | 11% | 19 | 1% | -9% | -5%
COc1ccc(NC(=O)c2cc3nc(-c4ccccc4)cc(-c4ccccc4)n3n2)c(OC)c1 | 10µM* | 17% | -15 | 18% | 5% | 11µM*
